From PubChem BioAssay (NCATS) come the findings set out here.

Inconclusive results are not listed. A call without a number means that no potency is given here. Calls of active or inactive are those of the source. The call rests on the fitted dose curve; in most records, active means well fitted inhibition curve with a large enough effect; inconclusive means small, poorly fitted or top-dose-only effect; inactive means flat fitted curve, though single readings scatter.

Calcium and integrin-binding protein 1 (Homo sapiens), sequence (Q99828 whole entry, looked up): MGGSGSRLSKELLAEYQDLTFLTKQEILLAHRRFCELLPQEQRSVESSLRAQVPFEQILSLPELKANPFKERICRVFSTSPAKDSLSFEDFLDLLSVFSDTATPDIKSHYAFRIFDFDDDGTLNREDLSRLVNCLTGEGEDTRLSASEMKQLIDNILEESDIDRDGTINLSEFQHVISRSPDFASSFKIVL

The target of this test is Calcium and integrin-binding protein 1 (Homo sapiens) (UniProt Q99828). As to the kind of experiment: Primary qHTS for Identification of Calcium Integrin Binding Protein 1 (CIB1) Competitor (AID 1508620).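 Further: GST tagged CIB1 binding a fluorescein labelled alphaIIb integrin peptide tracer; top concentration of the series differs between compounds.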 To be noted: CIB1-GST / FITC-alphaIIb peptide fluorescence polarization; series mostly up to 57.7 µM. The method in brief:
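CIB1-GST (1 uM final) and compound incubated 15 min at room temperature before adding FITC-alphaIIb peptide tracer (100 nM final). Competition for binding read by fluorescence polarization (ex 480, em 540) after another 15 min at room temperature.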
With `COC12CC3C(C(C)C1=CC(=O)O2)C(O)C(OC(C)=O)C1C(C)(C)C(OC(C)=O)CCC31C` (centres undefined), the Potency result is “inactive”.

Turning to `O=C(O)c1cc(O[C@@H]2O[C@H](CO[C@@H]3OC[C@@H](O)[C@H](O)[C@H]3O)[C@@H](O)[C@H](O)[C@H]2O)c2ccccc2c1O`, the Potency entry is “inactive”.

Consider `O=C(CCCCc1ccc2ccccc2c1)C(F)(F)F`, for which the Potency result is “inactive”. Turning to `CC(=O)O[C@@H]1[C@H]2[C@@H](OC(=O)c3ccccc3)[C@@H](C)C[C@]2(O)[C@H](OC(C)=O)[C@@]2(C)[C@@H]3CC(C)(C)C(=O)[C@]3(OC(C)=O)C[C@@]12C`, the Potency entry was “inactive”. As for `COC1CCCC/C(C)=C/C2C=C(C)C(C)C3C(CC(C)C)NC(=O)C23C(=O)C1` (centres undefined), the Potency result is “inactive”. For the compound `C=CC(C)(O)CO[C@@H]1O[C@H](CO)[C@@H](O)[C@H](O)[C@H]1O` (some centres undefined), the Potency entry is “inactive”. In the case of `O=c1c2ccccc2nc2n1CCC2O` (centres undefined), the Potency entry is “inactive”. Take `CC(=O)NC(CCC(=O)O)C(=O)NCCc1ccc(O)cc1` (centres undefined): the Potency entry was “inactive”. `CC(C)(O)/C=C1/C(=O)C(C)(C)C(=O)C(C)(C)C1(O)O[C@@H]1O[C@H](COC(=O)c2cc(O)c(O)c(O)c2)[C@@H](O)[C@H](O)[C@H]1O` (some centres undefined): the Potency entry is “inactive”.
